The values that follow come from PubChem BioAssay (EPA / NIEHS).

A short description of assay [1]: BSK_3C_SRB: Viability Assessment in the BioMAP Diversity Plus: 3C Assay (AID 2283023).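 Note: fitted both ways against DMSO so a hit may be signal rise or drop.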 The settings on record: primary human endothelial cells (HUVEC). The method in brief:
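Human umbilical vein endothelial cells in the 3C system, treated 24 h. Total protein measured by 0.1% sulforhodamine B staining after 10% TCA fixation, read at 560 nm; bidirectional fit versus DMSO.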

Read-out in assay [2]: Matrix Metallopeptidase 1 (MMP1), MMP1 (gene 4312)
The assay can be described thus: BSK_BE3C_MMP1: BioMAP Diversity Plus: BE3C Assay for Matrix Metallopeptidase 1 (MMP1) Biomarker Activity (AID 2283024). The settings on record: primary human bronchial epithelial cells; actives raise or lower the signal. A digest of the protocol:
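In this multiplexed primary-cell system, human bronchial epithelium received chemicals for 24 h before an ELISA for MMP1. Values reflect bidirectional fits normalised to the DMSO baseline.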

Read-out in assay [3]: Pselectin, SELP (gene 6403)
The assay can be described thus: BSK_4H_Pselectin: BioMAP Diversity Plus: 4H Assay for Pselectin Biomarker Activity (AID 2283026). The following applies: primary human endothelial cells (HUVEC); actives raise or lower the signal. A digest of the protocol: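 Bidirectional fits against DMSO gave the endpoint. Cells: primary human umbilical vein endothelium, chemical-treated for 24 h before ELISA detection of P-selectin.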

The nature of assay [4]: BSK_4H_SRB: Viability Assessment in the BioMAP Diversity Plus: 4H Assay (AID 2283027).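 For AC50: curves fitted both ways versus DMSO so AC50 may be loss or gain.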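 Note: cells exposed to compound for 24 h before staining.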 The following applies: primary human endothelial cells (HUVEC). A digest of the protocol: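 Cytotoxicity read-out in primary human endothelial cells: after 24 h compound exposure, cells were TCA-fixed (10%), stained with 0.1% SRB and absorbance taken at 560 nm. Values fitted in both directions relative to DMSO.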

Assay [5] is described as follows: BSK_BE3C_SRB: Viability Assessment in the BioMAP Diversity Plus: BE3C Assay (AID 2283028).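 For AC50: fitted both ways so AC50 may mark signal gain or loss versus DMSO.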 The following applies: primary human bronchial epithelial cells. The method in brief: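 Human bronchial epithelial primary cells in confluent culture, 24 h after chemical dosing; total protein by 0.1% SRB staining after 10% TCA fixation, read at 560 nm. Bidirectional fitting versus DMSO baseline.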

Read-out in assay [6]: Thrombomodulin, THBD (gene 7056)
The assay can be described thus: BSK_3C_Thrombomodulin: BioMAP Diversity Plus: 3C Assay for Thrombomodulin Biomarker Activity (AID 2283029). The following applies: primary human endothelial cells (HUVEC); actives raise or lower the signal. The method in brief:
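In a multiplexed primary-cell system, human umbilical vein endothelium received chemical and was assayed 24 h later for thrombomodulin by ELISA. Parallel cultures were SRB-stained (0.1% SRB after 10% TCA fixation, read at 560 nm) to flag cytotoxicity.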

Read-out in assay [7]: Urokinase-type plasminogen activator receptor (uPAR), PLAUR (gene 5329)
Nature of the assay: BSK_4H_uPAR: BioMAP Diversity Plus: 4H Assay for Urokinase-type plasminogen activator receptor (uPAR) Biomarker Activity (AID 2283030). The settings on record: primary human endothelial cells (HUVEC); actives raise or lower the signal. A digest of the protocol: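 Human umbilical vein endothelial cells in the 4H system, 24 h after chemical dosing. Cell-surface uPAR measured by ELISA, fitted in both directions versus DMSO; cytotoxicity checked by SRB total protein in parallel cultures.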

Read-out in assay [8]: Vascular endothelial growth factor receptor 2 (Homo sapiens) (UniProt P35968)
Nature of the assay: BSK_4H_VEGFRII: BioMAP Diversity Plus: 4H Assay for Vascular endothelial growth factor receptor 2 (VEGFR2) Biomarker Activity (AID 2283031).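 For AC50: cell-surface VEGFR2 protein level quantified by ELISA.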 The following applies: primary human endothelial cells (HUVEC); actives raise or lower the signal. A digest of the protocol: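 Primary human umbilical vein endothelial cells (4H system), 24 h exposure; cell-surface VEGFR2 measured by ELISA. Bidirectional fitting versus DMSO; cytotoxicity checked in parallel by SRB total-protein staining.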

Read-out in assay [9]: Human Leukocyte Antigen - DR isotype (HLADR), HLA-DRA (gene 3122)
The assay can be described thus: BSK_BE3C_HLADR: BioMAP Diversity Plus: BE3C Assay for Human Leukocyte Antigen - DR isotype (HLADR) Biomarker Activity (AID 2283032). The following applies: primary human bronchial epithelial cells; actives raise or lower the signal. A digest of the protocol:
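BioMAP BE3C format: human bronchial epithelium, 24 h compound treatment, ELISA detection of HLA-DR, with bidirectional analysis relative to DMSO.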

Each structure is given as a SMILES string. Active and inactive are the calls of the source. Rule for the calls: active = hit-call score of the fitted dose curve at least 0.9, where 1 is the maximum; inactive = score below 0.9.

As to `Nc1ccc(N)cc1`, the outcome in [1], in assay [2], in assay [3], in [4], in [5] and in assay [6] was inactive. In addition, the outcome in assay [7], in [8] and in [9] was inactive.

In the case of `CC(C)(C)c1ccccc1O`, the result in [1], in assay [2], in [3], in [4], in [5] and in [6] was inactive. Further, the result in assay [7] and in [9] was inactive.

`COc1ccccc1N`: the result in assay [1], in assay [2], in assay [3], in [4], in [5] and in assay [6] was inactive. For the same compound, the outcome in assay [7] and in [9] was inactive.

As for `Clc1cccc(Cl)c1`, the outcome in assay [1], in assay [2], in assay [3], in assay [4], in assay [5] and in assay [6] was inactive. The outcome in assay [7] and in [9] was inactive.

Take `OCCCCO`: the outcome in assay [1], in [2], in [3], in [4], in [5] and in assay [6] was inactive. Also, the outcome in [7] and in assay [9] was inactive.

For `COCC(=O)N(c1c(C)cccc1C)[C@H](C)C(=O)OC`, the outcome in assay [1], in assay [2], in assay [3], in assay [4], in [5] and in assay [7] was inactive. Moreover, the result in assay [8] and in assay [9] was inactive.

Take `C[C@]12CC[C@@H](O)C[C@@H]1CC[C@@H]1[C@@H]2CC[C@]2(C)C(=O)CC[C@@H]12`: the result in assay [1], in assay [2], in [3], in assay [4], in assay [5] and in [6] was inactive. Further, the outcome in assay [7], in assay [8] and in assay [9] was inactive.

With `Cc1ccc2nc3sc(=O)sc3nc2c1`, the AC50 (commonly the concentration giving half of the maximal activity seen) in [1] is 6.71 µM (active); in assay [3], 3.77 µM (active); in assay [4], 6.96 µM (active); in [7], 6.39 µM (active); in assay [9], 5 µM (active). Besides, the result in [2], in assay [5] and in assay [6] was inactive.

Consider `NC(=O)CCl`, for which the result in [1], in assay [2], in [3], in [4], in assay [5] and in assay [6] was inactive. Also, the outcome in [7] and in assay [9] was inactive.

Consider `Cc1ccc(OP(=O)(Oc2ccc(C)cc2C)Oc2ccc(C)cc2C)c(C)c1`, for which the half-maximal activity concentration (AC50) in assay [1] was 12 µM (active); in assay [3], 12.9 µM (active). The outcome in [2], in assay [4], in [5], in assay [6], in [7] and in assay [9] was inactive.

Consider `c1ccc(-c2cccc(-c3ccccc3)c2)cc1`, for which the AC50 in assay [1] was 10.7 µM (active); in [2] it was 0.136 µM (active); in assay [3], 12.4 µM (active); in [4], 20 µM (active); in assay [8] it was 11 µM (active); in [9], 20 µM (active). In addition, the result in [5], in assay [6] and in [7] was inactive.

On to `CCOP(=O)(OCC)OC(=CCl)c1ccc(Cl)cc1Cl`, for which the half-maximal activity concentration (AC50) in [1] is 29 µM (active); in [3], 35.3 µM (active); in [4], 29.3 µM (active); in assay [7], 30.8 µM (active); in [8], 28.7 µM (active). The result in [2], in assay [5], in assay [6] and in assay [9] was inactive.

Regarding `Cc1cc(C)cc(C)c1`, the result in assay [1], in [2], in assay [3], in [4], in assay [5] and in assay [6] was inactive. For the same compound, the outcome in assay [7], in assay [8] and in assay [9] was inactive.

Regarding `c1ccc2sc(SNC3CCCCC3)nc2c1`, the result in assay [1], in [2], in assay [3], in assay [4], in assay [5] and in assay [6] was inactive. In addition, the outcome in assay [7] and in assay [9] was inactive.

`O=C(O)COc1cc(Cl)c(Cl)cc1Cl`: the result in [1], in assay [2], in assay [3], in assay [4], in [5] and in assay [6] was inactive. The outcome in assay [7] and in assay [9] was inactive.

With `Oc1cc(Cl)c(Cl)cc1Cl`, the AC50 in assay [1] was 28.7 µM (active); in assay [3], 25.6 µM (active); in assay [4] it was 25.5 µM (active); in [7], 27.4 µM (active). Also, the outcome in assay [2], in assay [5], in [6] and in assay [9] was inactive.

For the compound `Oc1c(Br)cc(Br)cc1Br`, the results for the AC50 in assay [1], in assay [4] and in [9] were 35.5 µM (active), 29.5 µM (active) and 12.6 µM (active), respectively. The result in assay [2], in assay [6] and in [7] was inactive.

Take `Cc1ccccc1OP(=O)(Oc1ccccc1C)Oc1ccccc1C`: the AC50 in [1] is 6.89 µM (active); in [2] it was 5.4 µM (active); in assay [3], 8.88 µM (active); in [4] it was 15.2 µM (active); in [5] it was 16 µM (active); in assay [7] it was 11.7 µM (active). Besides, in [9], the AC50 was 20 µM (active). Further, the result in assay [6] was inactive.
